Screening data as filed in PubChem.
FMDV inh: foot and mouth disease virus antiviral activity. AID 1159524. hit rate 1.2% among 410,000. Potency, µM (titrated, usually from 57.9 µM), most hits filed as inhibitors. FMDV antiviral cell-based qHTS; calls by dose curve; tested in HEK293T cells; further: read-out not given here; nearly all actives have a fitted effect of over 45% in size
SARS PLP yeast: blocks SARS-CoV papain-like protease in a yeast assay. AID 485353. hit rate 0.19% among 330,000. Potency, µM (top dose mostly 32.9 µM), hits mostly activators. S. cerevisiae expressing SARS-CoV PLpro, growth rescue; calls by dose curve; further: nearly all actives have a fitted effect of over 55% in size
MARV entry inh: blocks Marburg virus binding to or entry into cells | Potency, µM (highest dose often 37.8 µM), hits mostly inhibitors | hit rate 1.8% among 300,000 | Marburg virus pseudotyped entry inhibition, cell reporter | AID 540276; calls by dose curve; tested in HEK293 cells
HCV inh: inhibitors of hepatitis C virus infection | Huh7.5.1 HCVcc-Cre infection, luciferase reporter, 44 h | Potency, µM (doses to about 41.8 µM), usual class: inhibitors | hit rate 3.4% among 340,000 | AID 651820; active means well fitted inhibition curve with a large enough effect; inconclusive means small, poorly fitted or top-dose-only effect, or another doubt; inactive means no such curve, though single readings can be large or run the other way
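A cell-based infection assay in which seeded cells (1,000 per well) receive test compound after 4 h, are inoculated with HCVcc-Cre at approximately 0.5 moi, and are incubated 44 h before luminescence detection.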
HCMV antiviral: inhibitors of human cytomegalovirus. activity change, negative = inhibition, % at 57.5 µM. hit rate 4.5% among 410,000. HFF cells, HCMV-luciferase reporter, 72 h; active compounds read low; in the data active means activity change below about -60%; inconclusive means no clear call, values can overlap the other calls; inactive means above about -39%
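Inhibition of viral replication was scored as loss of reporter luminescence in HFFs infected with HCMV-luciferase (MOI 1 PFU/cell) for 72 h; compounds tested at 2 doses, normalized to buffer and Salinomycin controls.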
LASV entry inh: blocks Lassa virus binding to or entry into cells; Lassa virus pseudotype entry inhibition, cell reporter; Potency, µM (highest dose often 37.9 µM), actives largely listed as inhibitors; hit rate 1.2% among 300,000; AID 540256; calls by dose curve; tested in HEK293 cells; further: nearly all actives have a fitted effect of over 50% in size
A number is an active result; ! = repeats disagree. Hits are enriched below; roughly 8% of the tested compounds scored in any of these assays.

What do the screens show for `N#Cc1c(C(F)(F)F)cc(-c2ccccc2)nc1SCCN1CCOCC1`?
SARS PLP yeast: inactive; MARV entry inh: inconclusive; HCV inh: 7.94µM; HCMV antiviral: inactive; LASV entry inh: inactive

What do the screens show for `COc1cccc(/C=C2\SC(=S)N(CCC(=O)NC3C=CS(=O)(=O)C3)C2=O)c1` (stereo not given)?
FMDV inh: inactive; SARS PLP yeast: inactive; HCV inh: inconclusive; HCMV antiviral: inactive

Results for CCOc1cccc(C2c3c(-c4cc(C)ccc4O)n[nH]c3C(=O)N2Cc2ccco2)c1 (stereo not given) ?
FMDV inh: inactive; MARV entry inh: inactive; HCMV antiviral: inactive; LASV entry inh: inconclusive

How did O=C(Nc1ccccc1)C1CCCN(C(=O)c2ccc(Cl)cc2)C1 (stereo not given) do in these assays?
FMDV inh: inconclusive; SARS PLP yeast: inactive; MARV entry inh: inconclusive; HCV inh: inactive; HCMV antiviral: -65; LASV entry inh: inconclusive

What do the screens show for `CC(=O)Nc1ccc(N2CCOCC2)c(S(=O)(=O)Nc2ccccc2Cl)c1`?
FMDV inh: inactive; HCMV antiviral: inactive

How did Cc1cc(C)n(-c2ccc(C(=O)Nc3cccc(S(=O)(=O)N4CCCC4)c3)cc2)n1 do in these assays?
FMDV inh: inactive; SARS PLP yeast: inactive; MARV entry inh: inconclusive; HCV inh: inconclusive; HCMV antiviral: -72; LASV entry inh: inconclusive

What do the screens show for `COC(=O)c1cc2c(cc1NC(=O)c1cnn(-c3ccc(C)cc3)c1-n1cccc1)OCO2`?
FMDV inh: inactive; HCMV antiviral: inactive; LASV entry inh: inactive

What do the screens show for `Nc1ncnc2c1ncn2[C@@H]1O[C@H](CO)C[C@H]1O`?
FMDV inh: inactive; HCV inh: 10µM; HCMV antiviral: inactive

What do the screens show for `O=C(O)c1ccc(N/N=C/c2ccc(F)c(F)c2)cc1`?
FMDV inh: 14µM; SARS PLP yeast: inactive; MARV entry inh: 7.1µM; HCV inh: inactive; HCMV antiviral: inactive; LASV entry inh: 6.3µM

Results for CN(C)CCCN(Cc1cc2cc3c(cc2[nH]c1=O)OCO3)C(=S)Nc1cccc(Cl)c1 ?
FMDV inh: inactive; SARS PLP yeast: inactive; MARV entry inh: inconclusive; HCV inh: 10µM; HCMV antiviral: inconclusive; LASV entry inh: inconclusive

What do the screens show for `NC[C@@H]1O[C@H](C23CC4CC(CC(C4)C2)C3)Cc2c1ccc(O)c2O`?
FMDV inh: 39.8µM!; SARS PLP yeast: inactive; MARV entry inh: 13µM; HCV inh: inactive; HCMV antiviral: inconclusive; LASV entry inh: 18.3µM

Results for O=Nc1c(O)c2ccccc2c2ccccc12 ?
FMDV inh: 11µM; HCV inh: inconclusive; HCMV antiviral: -98

Results for CCOc1ccc(C(c2c(O)nc(SC)[nH]c2=O)c2c(O)nc(SC)[nH]c2=O)cc1 ?
FMDV inh: inactive; HCV inh: inactive; HCMV antiviral: inactive

What do the screens show for `CCCCOC(=O)c1ccc(NC(=O)CC2NCCNC2=O)cc1` (stereo not given)?
FMDV inh: inactive; MARV entry inh: inactive; HCMV antiviral: inactive; LASV entry inh: inactive

How did O=C(Nc1ccc2oc(=O)ccc2c1)c1ccc(-c2cccc([N+](=O)[O-])c2)o1 do in these assays?
FMDV inh: 31.6µM; SARS PLP yeast: inactive; MARV entry inh: inconclusive; HCV inh: 8.91µM; HCMV antiviral: inactive; LASV entry inh: inconclusive

Results for CC(=O)Nc1cccc(C(=O)OCc2csc(CC(=O)Nc3ccccc3C)n2)c1 ?
FMDV inh: inactive; SARS PLP yeast: inactive; MARV entry inh: inactive; HCV inh: inactive; HCMV antiviral: inactive; LASV entry inh: inactive

Results for CC(C)C[C@H](NC(=O)c1nc[nH]c1C(=O)NCc1ccccc1)C(=O)OCc1ccccc1 ?
FMDV inh: inactive; SARS PLP yeast: inactive; HCV inh: inactive; HCMV antiviral: inactive

How did CCOC(=O)Cc1csc(NC(=O)c2c(C)noc2C)n1 do in these assays?
FMDV inh: inactive; HCV inh: inactive; HCMV antiviral: -99

Results for CN(C)C(=O)CCc1ccc2c3c([nH]c2c1)[C@]1(CCC2CCCC2)[C@@H](C(=O)N2CCOCC2)C[C@H](CC(=O)NCC24CC5CC(CC(C5)C2)C4)C(=O)N1CC3 ?
FMDV inh: inconclusive; SARS PLP yeast: inactive; HCV inh: inactive; HCMV antiviral: inactive

How did COc1cc(C2OC(=O)c3c2ccc(OC)c3OC)ccc1O (stereo not given) do in these assays?
SARS PLP yeast: inactive

What do the screens show for `O=C(N/C(=C\c1ccco1)C(=O)N1CCOCC1)c1ccccc1Cl`?
FMDV inh: inactive; SARS PLP yeast: inactive; MARV entry inh: inactive; HCV inh: inactive; HCMV antiviral: inactive; LASV entry inh: inactive

How did Cc1csc(-c2cc(C(=O)NCc3ccc(F)cc3)n[nH]2)c1 do in these assays?
FMDV inh: inactive; HCMV antiviral: -64

How did O=C(Nc1ccc(Cn2cccn2)cc1)c1ccc(COc2cccc(Br)c2)cc1 do in these assays?
FMDV inh: inactive; SARS PLP yeast: inactive; MARV entry inh: 0.56µM; HCV inh: 10µM; HCMV antiviral: inactive; LASV entry inh: 5.6µM

Results for Cc1ccc(-c2nnc(SCC(=O)Nc3ccccc3F)o2)cc1 ?
FMDV inh: inactive; SARS PLP yeast: inactive; HCV inh: inactive; HCMV antiviral: -94.9

What do the screens show for `NC(=O)NC(=O)CSc1nc2sc(-c3ccccc3)cc2c(=O)n1-c1ccccc1`?
FMDV inh: inconclusive; SARS PLP yeast: inactive; MARV entry inh: inactive; HCV inh: inactive; HCMV antiviral: -70; LASV entry inh: inactive

What do the screens show for `COc1ccccc1NS(=O)(=O)c1cccc(NC(=O)c2nn(C)c(=O)c3ccccc23)c1`?
FMDV inh: inactive; SARS PLP yeast: inactive; HCV inh: inconclusive; HCMV antiviral: inactive

How did O=C(NC1CCCC1)c1cn(C2CCN(Cc3cccc4cccnc34)CC2)nn1 do in these assays?
FMDV inh: inactive

How did COc1ccc(-c2noc(-c3ccccc3C(=O)Nc3cccnc3)n2)cc1 do in these assays?
FMDV inh: inconclusive; SARS PLP yeast: inactive; MARV entry inh: inconclusive; HCV inh: 10µM; HCMV antiviral: inactive; LASV entry inh: inactive

What do the screens show for `CC(C)c1ccc(NC(=O)N2CCN(c3ccc(Cl)c(Cl)c3)CC2)cc1`?
FMDV inh: inconclusive; MARV entry inh: inconclusive; HCMV antiviral: -79; LASV entry inh: inactive

What do the screens show for `N#CC(=C(O)COC(=O)CCCNC(=O)c1ccc(Cl)cc1)c1nc2ccccc2[nH]1`?
FMDV inh: inactive; MARV entry inh: inconclusive; HCV inh: inactive; HCMV antiviral: inactive; LASV entry inh: inactive

What do the screens show for `CCn1nc(-c2cccs2)nc2c(=O)n(C)c(=O)nc1-2`?
FMDV inh: 1.6µM; SARS PLP yeast: inactive; MARV entry inh: 0.89µM; HCV inh: 0.56µM; LASV entry inh: inconclusive
